In PubChem BioAssay AID1508600 (Functional Genomics Laboratory (NCATS/FGL), 2020):
Screen size: about 53,000 sequences; about 3,700 (7%) were called active. The full list was thinned out, with actives kept by preference. Values without a mark were called inactive.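 The calls were made as follows: active = gene knockdowns whose robust z-score for IL-1 alpha signal is at least 2 or at most -2, so actives lie on both sides; inactive = the rest.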

Test: Components of the Cytosolic LPS Sensing Pathway: Gene Identification via Genome-wide siRNA Screen;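 also: robust z of the log signal after scaling to non-targeting control siRNA wells of the plate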
Details: RAW264.7 macrophages, IL-1a HTRF, actives lie on both sides, screened at 100 nM (by protocol), cells primed 5 h with Pam3CSK4 first
Procedure, shortened: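 Knockdown: 100 nM siRNA, 48h, RAW264.7. Stimulation: Pam3CSK4 5 h, then LipidA via TransIT-TKO 24 h. Output: supernatant IL-1a HTRF, negative-control-normalized, log robust z-score; viability by CellTiter-Glo.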
In the case of GCCACAACUCCAGAUGCCUTT against Olfr937, the z-score was -2.64 (active). GCAGUAUGUAAACCCUUACTT against Olfr1463 gave a z-score of 0.558. In the case of GCCGAGCAGAUGUACAGAATT against Zfp39, the z-score was 2.93 (active). Work on GGAAGAAAGUGAAGAAGAGTT against Cdr1os yielded a z-score of -0.387. In the case of GGCUACAAGUUGGUAAUCUTT against Pnkp, the z-score was 3.36 (active). With CCUAUUCCAUUGACAAUGATT against Tubb2a the z-score was 0.286. GGAAAUAGACACCAAGAGCTT against Mau2 showed a z-score of -1.64. With GGAGUUCGUACCCUUAUCCTT against Rtel1 the z-score was -2.2 (active). In the case of GGAAAUUAAACAGAAACAGTT against Ube2j2, the z-score was -0.471. With GCAACGAGCAAAAAGCAUGTT against Htr2a the z-score was -0.794. In the case of GCUGUUGCUGGCUAUUCUGTT against Eef2kmt, the z-score was -2.3 (active). GGUUGUGAGUCAGUCUAGUTT against Tia1 showed a z-score of -1.55. In the case of GCUUCACUCCACCUUUCAGTT against Prkcg, the z-score was 0.767. For GGAAGAUGAUUAUGAAGAUTT against Apc, the z-score was -0.143. GGAUCUGACAGCUCAUUUUTT against Casp7 gave a z-score of 1.01. CCAAUUGUGAGAAGAGUGUTT against Cog7 gave a z-score of -0.46. In the case of CCCAAUUAGGCUAUGCUAATT against Amfr, the z-score was 2.27 (active). For CCUGCUACAAGUAUCUCAATT against Fdft1, the z-score was 2.85 (active). Sequence GGUCUUCGACACCAUUAACTT against Wipi2 has a z-score of 0.947. For “GGGAUCCUCUUGACAUUCCTT against Epdr1”, the z-score was 3.87 (active). GCAGAGGGACAGUCUACAUTT against Rorc showed a z-score of -0.534. For “GCUCUGUUCACCUACCCGATT against Anapc16”, the z-score was 0.264. Work on GCCAAGCCAUCUCAUUAAATT against Wdr18 yielded a z-score of -0.724. With GCUCAUCGUGUUCGCUAUATT against Tuft1 the z-score was -0.235. With CCUUGUUGCUCUGUCGAUCTT against Grina the z-score was 0.0669. Work on CGUGUUUAGGAAAAAUUGUTT against 2510039O18Rik yielded a z-score of -0.398. With CCAGAUGCUCGAUUCAGUGTT against Crim1 the z-score was -0.44. Work on GCUUAUGAGAUGAGUGAAUTT against Ccdc43 yielded a z-score of -0.209. GCGGAAAAAUUACUUUCUUTT against Tas2r107 gave a z-score of -2. For GGAUCAAGCCGAACAGUUCTT against Pigk, the z-score was 2.34 (active). GGAGAAGAGCAGAAUAUGCTT against Baz1a gave a z-score of -1.48. Work on GGUUGUGAUGUGGUGGUCATT against Mdh2 yielded a z-score of 1.3. GCAGGAAGUACUCCUAUCCTT against Letm2 showed a z-score of -0.861. GGCUCUCAAUUUUAUUUCUTT against Ncaph2 showed a z-score of 0.894. Sequence GGAUCCUUUGGUUAUAAGATT against Nav1 has a z-score of -1.28. For GGCUGUGGAAUGACACCAATT against Sars2, the z-score was -1.01. In the case of GGAGCUGAAUGUCUGUAGCTT against Mzt2, the z-score was -1.31. In the case of GGCUCAGAUACUCUUAUAATT against Aknad1, the z-score was -3.24 (active). Sequence GGACCUGAACACAGCUACUTT against Stoml1 has a z-score of 1.04. In the case of GGGCAUGUGAAGAUGUGCGTT against Map2k3, the z-score was -0.272. With GCAUUUUGUGGAAAAGGCUTT against Olfr582 the z-score was -2.19 (active). For CCGUGAAUUUGGAUGAUGGTT against T2, the z-score was -1.98. With CGUCUGUUUACCUCAUGAATT against Arid3a the z-score was -0.769. Work on GGAGUUUCCAUCACGAAGATT against Bmp4 yielded a z-score of 0.574. For GGAAAUGAUACAUUUGUGATT against Mre11a, the z-score was -0.256. In the case of CGAAUGAGAUUUUCACUCUTT against Tek, the z-score was 1.07. With GGAACACUCCAGUUUGAAUTT against Thsd1 the z-score was 1.09. GGAUUCCCUGUAUGCCCAATT against Rpl36al gave a z-score of -0.23. With GGACAAGUGUCAGAUAUCATT against Asah2 the z-score was -2.02 (active). For CCCUAGAUGGCCGAAAUAUTT against Dazap1, the z-score was -1.47. Sequence GGACAGAGAUCAAUAUUAATT against Rxfp3 has a z-score of -0.0718. With GCAACAAUGAGAGACCACATT against Htr5a the z-score was 3.27 (active). For CGAACAUGUACAACAAAGATT against Cacna2d3, the z-score was -0.181. In the case of GCAUAUGCGAACAGUAAAATT against Rab28, the z-score was -0.182. Sequence GGAUGUGACAUGAAUCCUGTT against Ankle1 has a z-score of -0.49. With GCCGUUAAACAGUUCUCCCTT against Cyb561a3 the z-score was -0.455. Sequence CCUUCUAAAUACUGAUUUGTT against Ugt2b38 has a z-score of 0.699. Sequence GGUAUAGCGGUGCAUGUCATT against Bmp8a has a z-score of -0.823. Work on GGCUCAAGAAAGUGAAUGATT against Myog yielded a z-score of -1.14. In the case of CCGUCUUCACCUGAUACAGTT against Ube2d2b, the z-score was 0.501. GGAAAAAACCACGAUUGAGTT against Pecam1 showed a z-score of -0.434. In the case of GGAUGAAGGCCAUUCAAACTT against Hnrnpd, the z-score was 2.04 (active). In the case of CCUAUGCUAUGUAGUUUAATT against Adam21, the z-score was 5.58 (active). In the case of GGACGUGUUUUACAAAUACTT against Srsf1, the z-score was -0.979. For GGGAUUCAUACUACUUAACTT against Olfr304, the z-score was 1.32. GCUCUCAUACACGGUGGAATT against Ros1 showed a z-score of -0.272. CGGUGGUCACUGUGAAAUGTT against Nr1h5 showed a z-score of 0.0152. For CCAUAUCUAUGAUAUGGUUTT against Piezo2, the z-score was -2.18 (active). In the case of GGUGCAUGCACUGAAGAAGTT against Mpv17, the z-score was 1.39. GGAGAACUGAAGAAUCCAATT against Med11 gave a z-score of 1.78. With GCUUUUUGUGAAACUGGCCTT against Pstpip2 the z-score was 0.191. GGUUAUCAUACUUUUUGUGTT against Phf10 showed a z-score of -0.582. For GGAAUUAACAGAGAAGAAATT against Rgs13, the z-score was -0.848. In the case of GGGACACCUUCCGUAACUATT against Gcdh, the z-score was -0.832. Work on CCAAAUUGUCUCUUCUAACTT against Dnah1 yielded a z-score of 0.0269. With GCACUUAUACUACUUAGUUTT against Abca8a the z-score was 2.4 (active). For GGACAAAACCUCAGUUGAUTT against Bves, the z-score was 1.05. Sequence GGACUACGAAUACCCAUCGTT against Cck has a z-score of -0.42. Work on GGAGAUACCGGGAAUCCAATT against Rpl19 yielded a z-score of 0.146. In the case of GCAGAGUUACAAGCUUUUATT against Diaph3, the z-score was -4.98 (active). Work on GGGAAAUCUAUUUUUGUGATT against Mob3c yielded a z-score of -1.77. With GGCGAAUGUUUACGAGAACTT against Sh2d1b2 the z-score was 0.327. With GGUGAUAUGUGUGGGCUUGTT against Fahd2a the z-score was -2.06 (active). Work on CCUAAGAUUUUGGAACAAATT against Cenpm yielded a z-score of -0.47. For GCCACUUCCUGGAUAAGGATT against Ftl2-ps, the z-score was -2.88 (active). In the case of GGAGAAAGACAACUUCCUATT against Clec7a, the z-score was 0.239. GGGCAAGUACAAGCGUAACTT against Jph4 gave a z-score of -1.5. GCACUUUCAUGGAUAUAAGTT against Rab22a showed a z-score of -0.366. For GGCAGAUCAGAAUUGAAUUTT against Fgd6, the z-score was -0.528. With CCUAUCGAGUGAAAGUAAATT against Abcg2 the z-score was -0.304. For CCGCCUCUUACCGAAGUUCTT against Mettl4, the z-score was 3.04 (active). Sequence GGCUUGGUGGGACAGAUAUTT against Ccdc51 has a z-score of -1.82. Work on CCUACAGCCACCUAAUAGATT against Olfr1196 yielded a z-score of -0.346. Work on GGUUUGAAAGGAGAAAGAGTT against Col4a6 yielded a z-score of 0.366. GCACAAUGGAAGGUGUCCUTT against Tas2r114 gave a z-score of 0.597. For GCACCAUUAAGGUUGCCAATT against Nudt11, the z-score was -1.16. With GCGAGAGAUGAAAUGGGUGTT against Tbc1d10c the z-score was 1.07. In the case of GCUUGUCUCACACAGCUCUTT against Olfr401, the z-score was -3.11 (active). For CCAAAAAGAGCGAUUACCCTT against Shc1, the z-score was 0.368. With GCCUUCCUCCGUUAAUCCATT against Kank2 the z-score was 0.844. With GGCAACUUCAAGUCCAUAUTT against Pnma3 the z-score was 3.18 (active). In the case of CCAGUACUCGUUUCACUUATT against Mrpl15, the z-score was 0.374. Sequence GGGAAAAAAAAAAAUCACCTT against Syne3 has a z-score of -0.254. In the case of GGUCAUGGAUGUGCACGAUTT against Krt14, the z-score was -2.21 (active). With GGGACAGUUAGUCAGUAAGTT against Pus7l the z-score was 0.196. For GGGACCCUACAAAAUCAUUTT against Ganab, the z-score was 0.467. GCCCAUUAUGAAACUGAAGTT against Nfatc3 showed a z-score of 1.45. For GGAGAAAGCAAGGAUAAUCTT against Rgs20, the z-score was 0.562.
